Test results as given in ChEMBL document CHEMBL1157539, “Thousands of chemical starting points for antimalarial lead identification” (Nature, 2010).

Experiments:
Assay type in all cases: functional
[1] = system: Plasmodium falciparum; test: GSK_TCMDC: Inhibition of Plasmodium falciparum 3D7 in whole red blood cells, using parasite LDH activity as an index of growth. Test compounds present at 2uM
[2] = system: Plasmodium falciparum; test: GSK_TCMDC: Inhibition of Plasmodium falciparum Dd2 in whole red blood cells, using parasite LDH activity as an index of growth. Test compounds present at 2uM
[3] = system: HepG2; test: GSK_TCMDC: Percent inhibition of human HepG2 cell line. Test compounds present at 10uM.

| Structure (SMILES) | Inhibition [1] [%] | Inhibition [2] [%] | Inhibition [3] [%] |
| --- | --- | --- | --- |
| CCc1ccc(C2CCN(CCCCNC(=O)c3ccc(-c4ccc(Cl)cc4)cc3)CC2)c(O)c1 | 100 | 99 | 48 |
| O=C(NC1CCN(c2ccnc3ccccc23)C1)c1cccc(C(F)(F)F)c1.O=C(O)C(F)(F)F (stereo not given) | 94 | 86 | 28 |
| CCOC(=O)NOC(C(=O)O)c1ccccc1 (stereo not given) | 99 | 17 | 4 |
| CC(=O)Nc1cccc(C(=O)Nc2cccc(-c3ccc(-c4nc5cccc(C)c5[nH]4)s3)c2)c1 | 99 | 26 | 75 |
| NC(=O)c1ccsc1NC(=O)CNC(c1ccccc1)c1ccccc1 | 88 | 37 | 8 |
| CC(C)C[C@@H](/C=N/N1CC(=O)NC1=O)NC(=O)[C@H](CC(C)C)NC(=O)c1ccc(OCCN2CCOCC2)cc1 | 94 | 79 | 11 |
| CN(C)c1cc(C(=O)N[C@@H](Cc2ccccc2)[C@H](O)CNC2CCCCC2)cc2[nH]ccc12.O=CO | 98 | 97 | 10 |
| Cl.N=C(N)NN=Cc1c2ccccc2c(Cl)c2c(Cl)cccc12 | 91 | 72 | 71 |
| CNc1ccc(CNCc2ccc(-c3ccc(-c4nc5cc(C(F)(F)F)ccc5[nH]4)cc3)cc2)cc1.O=C(O)C(F)(F)F | 100 | 98 | 53 |
| COc1cc2nccc(Nc3ccc4c(cnn4Cc4cccc(F)c4)c3)c2cc1OC.Cl | 100 | 99 | 29 |
